# Results from PubChem BioAssay (NCATS).
# Results filed as inconclusive are left out. A call without a number means that no potency is given here. A number with no mark means an inactive call. The source made the active and inactive calls. The call rests on the fitted dose curve.
# Experiments:
# [1] = Primary qHTS for inhibitors of MERS-S pseudo-typed particle cell entry (AID 1479149); further: nearly all actives have a fitted effect of over 60% in size; further: potency means the concentration at half of the fitted maximal effect
# [2] = Confirmatory qHTS to identify inhibitors of SARS-CoV-2 cell entry (AID 1645844); further: potency means the concentration at half of the fitted maximal effect; nearly all actives have a fitted effect of over 45% in size
# In short: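 Luminescence from a luciferase reporter, read 48 hr after pseudotyped-particle addition, gives entry signal, normalised to spike-bearing PP wells and bald PP lacking fusion protein wells. Cells are Expi293F stably expressing human ACE2, compound-pretreated 1 hr.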
# [3] = Cytotoxicity counterscreen for inhibitors of SARS-CoV-2 cell entry (AID 1645845); further: nearly all actives have a fitted effect of over 50% in size; further: potency means the concentration at half of the fitted maximal effect
# In short: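 48 h compound treatment (after 1 h preincubation), HEK293-ACE2 cells, 37 C/5% CO2; ATP luminescence endpoint; normalized to cell wells and media blanks.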
# [4] = Primary qHTS for Huh7 cytotoxicity: counterscreen for inhibitors of MERS-S pseudotyped particle cell entry (AID 1479147)
# [5] = Primary qHTS for Vero E6 cytotoxicity: counterscreen for inhibitors of SARS-S pseudo-typed particle cell entry (AID 1479150); further: potency means the concentration at half of the fitted maximal effect
# [6] = Confirmatory qHTS for activators (rescue) of SARS-CoV-2 Cytopathic Effect (CPE) (AID 1508606); further: potency means the concentration at half of the fitted maximal effect; nearly all actives have a fitted effect of over 70% in size
# [7] = Confirmatory qHTS for VERO E6 Cytotoxicity Assay: Counterscreen for SARS-CoV-2 CPE Assay (AID 1508605); further: series mostly up to about 20 µM; nearly all actives have a fitted effect of over 60% in size
smiles,measurement,setting,value
CCC1=C[C@@H]2CN(C1)Cc1c([nH]c3ccccc13)[C@@](C(=O)OC)(c1cc3c(cc1OC)N(C)[C@H]1[C@@](O)(C(=O)OC)[C@H](OC(C)=O)[C@]4(CC)C=CCN5CC[C@]31[C@@H]54)C2,Potency,[1],3.16 µM (active)
same,Potency,[2],1.48 µM (active)
same,Potency,[3],inactive
Nc1nc(=S)c2[nH]cnc2[nH]1,Potency,[1],inactive
same,Potency,[3],7.94 µM (active)
CN1CCN(C2=Nc3ccccc3Oc3ccc(Cl)cc32)CC1,Potency,[4],inactive
same,Potency,[5],inactive
same,Potency,[3],inactive
COC(=O)C1=C(C)NC(C)=C(C(=O)OCCN(C)Cc2ccccc2)C1c1cccc([N+](=O)[O-])c1 (centres undefined),Potency,[4],inactive
same,Potency,[5],inactive
same,Potency,[3],inactive
CCC(C)n1ncn(-c2ccc(N3CCN(c4ccc(OC[C@H]5CO[C@](Cn6cncn6)(c6ccc(Cl)cc6Cl)O5)cc4)CC3)cc2)c1=O (some centres undefined),Potency,[1],2.51 µM (active)
same,Potency,[5],inactive
same,Potency,[3],inactive
CN(Cc1cnc2nc(N)nc(N)c2n1)c1ccc(C(=O)N[C@@H](CCC(=O)O)C(=O)O)cc1,Potency,[1],inactive
COc1cc2c(cc1OC)C(=O)C(CC1CCN(Cc3ccccc3)CC1)C2 (centres undefined),Potency,[4],inactive
same,Potency,[5],inactive
same,Potency,[3],inactive
CCN(CC)C(=S)SSC(=S)N(CC)CC,Potency,[1],inactive
CC(=O)Oc1ccccc1C(=O)Nc1ncc([N+](=O)[O-])s1,Potency,[1],5.62 µM (active)
same,Potency,[5],28.2 µM (active)
same,Potency,[6],5.01 µM (active)
same,Potency,[2],3.83 µM (active)
same,Potency,[3],inactive
Cc1ccc(O)c([C@H](CCN(C(C)C)C(C)C)c2ccccc2)c1,Potency,[4],inactive
same,Potency,[5],inactive
same,Potency,[3],inactive
C=C[C@H]1CN2CC[C@H]1C[C@@H]2[C@@H](O)c1ccnc2ccc(OC)cc12,Potency,[4],inactive
same,Potency,[5],inactive
same,Potency,[3],inactive
CN1CCN(C(c2ccccc2)c2ccccc2)CC1,Potency,[4],inactive
same,Potency,[5],inactive
same,Potency,[3],inactive
COc1ccc(OC)c(C(O)CNC(=O)CN)c1 (centres undefined),Potency,[4],inactive
same,Potency,[5],inactive
same,Potency,[3],inactive
Cc1ccccc1C(OCCN(C)C)c1ccccc1 (centres undefined),Potency,[4],inactive
same,Potency,[5],inactive
same,Potency,[3],inactive
CN1CCc2cccc3c2[C@H]1Cc1ccc(O)c(O)c1-3,Potency,[1],inactive
same,Potency,[5],inactive
same,Potency,[3],inactive
COc1ccc2nc(S(=O)Cc3ncc(C)c(OC)c3C)[nH]c2c1 (centres undefined),Potency,[4],inactive
same,Potency,[5],inactive
same,Potency,[3],inactive
CNCCCC1c2ccccc2C=Cc2ccccc21,Potency,[5],inactive
same,Potency,[7],inactive
same,Potency,[3],inactive
CSc1ccc2c(c1)N(CCC1CCCCN1C)c1ccccc1S2 (centres undefined),Potency,[5],inactive
